D2 ag-1: agonists of human D2 dopamine receptor (beta-arrestin). P14416. DiscoveRx PathHunter D2 beta-arrestin, luminescence, 90 min; 100% = 57 uM dopamine signal. activation, % (test concentration not listed). 0.084% of 360,000 active; in the data active = activation above about 40%; inconclusive = between about 15% and that limit
Target sequence (P14416 whole entry, looked up): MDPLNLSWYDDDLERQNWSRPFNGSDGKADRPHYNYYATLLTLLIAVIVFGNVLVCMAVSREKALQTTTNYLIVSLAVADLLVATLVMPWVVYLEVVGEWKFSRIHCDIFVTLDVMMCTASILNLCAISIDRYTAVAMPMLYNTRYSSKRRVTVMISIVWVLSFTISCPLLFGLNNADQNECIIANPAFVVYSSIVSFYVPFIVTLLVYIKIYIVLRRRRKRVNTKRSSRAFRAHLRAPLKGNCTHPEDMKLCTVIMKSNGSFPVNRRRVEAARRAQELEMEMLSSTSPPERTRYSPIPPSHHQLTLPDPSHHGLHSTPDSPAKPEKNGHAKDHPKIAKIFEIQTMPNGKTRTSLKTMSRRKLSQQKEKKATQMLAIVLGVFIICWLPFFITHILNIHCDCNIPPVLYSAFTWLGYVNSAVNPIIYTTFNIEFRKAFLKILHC
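DiscoveRx PathHunter D2 beta-arrestin cells (2,100/well) attached overnight, then compound-stimulated 90 min at 37 C in HBSS/10 mM HEPES/0.1% Tween-20 buffer; beta-galactosidase complementation read by luminescence after 1 h at ambient temperature. Dopamine 57 uM final (EC100) as control.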
D2 antagonist: antagonizes the human D2 dopamine receptor; P14416; HEK293 TREx D2 cells, calcium flux, dopamine EC80; inhibition, % at 10 µM; 2% of 340,000 active; in the data active = inhibition above about 30%; inactive = below that, where a call was filed; note: 0% is about no effect
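Read-out: kinetic calcium fluorescence (1 cycle/s) in inducible HEK293 T-REx D2 cells after an EC80 dopamine addition that followed 180 s compound preincubation. Loss of the dopamine response indicates antagonism.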
D2 PAM-1: potentiates the human D2 dopamine receptor allosterically; P14416; DiscoveRx D2 beta-arrestin cells, luminescence, 90 min; 100% = 57 uM dopamine signal; potentiation, % (no concentration beside the values); 0.23% of 360,000 active; AID 624464; in the data active = potentiation above about 50%; inconclusive = mostly about 30% to 49%
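D2 cells co-treated with compound plus 50 nM dopamine (EC20) for 90 min at 37 deg C to detect potentiation. Beta-arrestin recruitment was read as enzyme-fragment luminescence after 1 h at ambient temperature. Full response was set by 57 uM dopamine.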
LDHA block: inhibitors of human lactate dehydrogenase A | P00338 | purified LDHA, NADH/diaphorase-resazurin fluorescence; stronger effect = lower value | activity change, % (values are at about 110 or 230 µM) | 0.15% of 480,000 active | AID 1347041; in the data active = activity change below about -30%; inconclusive = mostly about -25% to -30%;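 note: plate controls were DMSO wells for no effect and wells without enzyme for full effect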
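Human LDH5 (2 nM) was incubated with 0.06 mM NADH and 0.2 mM pyruvate for 5 min at room temperature in Tris pH 7.4. Remaining NADH was coupled through diaphorase/resazurin, and resorufin fluorescence was read at 0 and 20 min.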
D2 ag-2: activates the human D2 dopamine receptor; P14416; HEK293 T-REx D2 cells, calcium flux agonist mode; activation, % at 2 µM; 0.53% of 340,000 active;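 active = activation over 3 SD above normal in the single-dose calcium agonist read, cut at about 30% in these data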; note: 0% is about no effect
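Calcium-flux readout, 1 cycle/sec over 180 s following compound pin transfer, in inducible HEK293 Trex D2 cells (force-coupled); dopamine controls included. Positive calcium responses during this window marked compounds as potential agonists.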
D2 PAM-2: positive allosteric modulators of human D2 dopamine receptor; HEK293 T-REx D2, calcium flux, EC20 dopamine potentiation; potentiation, % at 10 µM; 0.34% of 340,000 active; AID 485347;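 active = potentiation over 3 SD above the plate norm, cut at about 30% in these data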; note: 0% is about no effect
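Tetracycline-induced Hek293 Trex D2 cells, force-coupled to calcium, loaded with no-wash calcium dye. Compound added with 180 s kinetic read for agonism, then EC20 dopamine and a further 180 s read for potentiation.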
D3 arrestin ag: activates human D3 dopamine receptor beta-arrestin recruitment; shares compounds with D2 ag-2; DiscoveRx D3 beta-arrestin cells, luminescence, 90 min; Potency, µM (top dose mostly 76.9 µM), for inactives: at the top dose activation, actives largely listed as activators; 4% of 2,300 active;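 note: potency is the fitted concentration of half-maximal effect; 100% = dopamine control response; nearly all actives have a fitted effect of over 70% in size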
D2 ag-3: D2 receptor agonism, beta-arrestin counterscreen; shares compounds with D2 ag-2; DiscoveRx PathHunter D2 beta-arrestin, luminescence, 90 min; response scale: percent relative to full dopamine signal; 5.9% of 2,300 active; Potency, µM (highest dose often 76.9 µM), for inactives: at the top dose activation, most hits filed as activators; note: potency is the fitted concentration of half-maximal effect; % of control where 0% means no effect; nearly all actives have a fitted effect of over 70% in size
* marks the source's active call; other numbers are inactive results. Shown are actives, neighbours in structure and some others; about 2.1% of the full set was active somewhere. Unless noted, calls come from the whole dose curve; as a rule, active = well fitted activation curve with a large enough effect; inconclusive = small, poorly fitted or top-dose-only effect; inactive = flat fitted curve, though single readings scatter.

Results for O=C1CSc2ccc(C(=O)Nc3ccc(OC(F)F)cc3)cc2N1 ?
LDHA block: 20.5

What do the screens show for `COc1cccc(NC(=O)CCN2CCN(c3ccccc3F)CC2)c1`?
D2 ag-1: inconclusive; D2 antagonist: 76.6*; D2 PAM-1: -7.8; LDHA block: -5.2; D2 ag-2: 76.2*; D2 PAM-2: -24.2; D3 arrestin ag: inconclusive; D2 ag-3: inconclusive

How did O=C(CCNS(=O)(=O)c1ccccc1C(F)(F)F)N1CCCCCCC1 do in these assays?
D2 ag-1: -1.7; D2 antagonist: 3.5; D2 PAM-1: -2.4; LDHA block: -7.0; D2 ag-2: 0.4; D2 PAM-2: -2.6; D3 arrestin ag: 1.3%; D2 ag-3: -2.0%

How did CCCCNCCCOc1cccc(Cl)c1Cl do in these assays?
D2 ag-1: 2.7; D2 antagonist: 87.3*; D2 PAM-1: -11.2; LDHA block: -2.2; D2 ag-2: 49.4*; D2 PAM-2: -35.0; D3 arrestin ag: 11.5%; D2 ag-3: 12.0%

Results for OCCN1CCN(CCOc2cccc(Cl)c2)CC1 ?
D2 ag-1: 3.1; D2 antagonist: 76.0*; D2 PAM-1: -28.6; LDHA block: -3.4; D2 ag-2: 33.0*; D2 PAM-2: -23.4; D3 arrestin ag: inconclusive; D2 ag-3: 4.2%

How did CCCC(C)NC(=O)C1CCN(C(=O)c2ccc(C(F)(F)F)cc2)CC1 (stereo not drawn) do in these assays?
LDHA block: 7.9

How did Nc1nc(CN2CCN(c3ccc(F)cc3)CC2)nc(N2CCCc3ccccc32)n1 do in these assays?
D2 ag-1: 11.1; D2 antagonist: 54.4*; D2 PAM-1: -9.5; LDHA block: 4.1; D2 ag-2: 59.8*; D2 PAM-2: -28.6; D3 arrestin ag: 8.6%; D2 ag-3: 24.3%

How did COc1ccc(-n2c(N)cc(=O)nc2SCC(=O)N2CCN(c3ccccc3)CC2)cc1 do in these assays?
D2 ag-1: -1.1; D2 antagonist: 0.6; D2 PAM-1: -2.6; LDHA block: -1.7; D2 ag-2: 20.6; D2 PAM-2: -8.4; D3 arrestin ag: -12.1%; D2 ag-3: -3.7%

Results for Cc1ccc(C(=O)N2CCN(C34CC5CC(CC(C5)C3)C4)CC2)o1 ?
D2 ag-1: 0.3; D2 PAM-1: -13.3; LDHA block: -3.0; D3 arrestin ag: -2.3%; D2 ag-3: 0.6%

How did CCOc1ccc(NC(=O)c2c[nH]n3c(=O)cc(C4CCN(C(=O)OC(C)(C)C)CC4)nc23)cc1 do in these assays?
D2 ag-1: -2.6; D2 antagonist: -7.7; D2 PAM-1: -6.6; LDHA block: -12.8; D2 ag-2: 9.3; D2 PAM-2: -7.2; D3 arrestin ag: 10.5%; D2 ag-3: -5.1%

Results for Nc1nc(-c2ccc(Cl)cc2)nn1C(=O)c1ccc(Cl)cc1 ?
LDHA block: -1.9

What do the screens show for `CCCCNC(=O)C(CC)(ONc1ccccc1C(F)(F)F)c1ccccc1` (stereo not drawn)?
D2 ag-1: -3.1; D2 antagonist: -10.3; D2 PAM-1: -15.8; LDHA block: 14.9; D2 ag-2: 0.5; D2 PAM-2: 7.1; D3 arrestin ag: -3.3%; D2 ag-3: 8.8%

How did CCOC(=O)C1(Cc2cccc(F)c2)CCN(CCCn2cccn2)CC1 do in these assays?
D2 ag-1: -0.4; D2 antagonist: -23.6; D2 PAM-1: -22.8; LDHA block: -4.4; D2 ag-2: 42.5*; D2 PAM-2: -21.5; D3 arrestin ag: -8.9%; D2 ag-3: 0.4%

What do the screens show for `COc1cc(/C=N/OC(=O)c2ccc(C(F)(F)F)cc2)ccc1OCc1ccccc1`?
LDHA block: 12.3

What do the screens show for `Nc1nccnc1C(=O)NCc1ccc(N2CCc3ccccc3C2)nc1`?
LDHA block: 4.4

How did CCC(C)N(CCNC(=O)c1ccc2c(c1)NC(=O)c1ccccc1S2)C1CCCCC1 (stereo not drawn) do in these assays?
D2 ag-1: -6.3; D2 PAM-1: -31.8; LDHA block: 1.7; D2 PAM-2: -28.3; D3 arrestin ag: -10.5%; D2 ag-3: -2.6%

What do the screens show for `CC(=O)c1csc(NC(=O)CN(C)S(=O)(=O)c2ccc(F)cc2)n1`?
LDHA block: -8.6

How did CC(=O)c1ccc(N2CCN(C(=O)C3CCCN(S(=O)(=O)c4ccc(Br)s4)C3)CC2)cc1 (stereo not drawn) do in these assays?
LDHA block: -11.5; D2 ag-2: -0.7; D2 PAM-2: 0.0

Results for CC(C)OC(=O)c1c(NS(=O)(=O)c2ccccc2)sc2c1CCCC2 ?
D2 ag-1: -2.3; D2 antagonist: 25.9; D2 PAM-1: -0.8; LDHA block: 0.2; D2 ag-2: 0.8; D2 PAM-2: 3.0; D3 arrestin ag: -11.2%; D2 ag-3: -4.8%

Results for O=c1[nH]c(-c2ccco2)nc2sc3c(c12)CCCC3 ?
D2 ag-1: 0.5; D2 antagonist: 8.9; D2 PAM-1: -6.8; LDHA block: -2.8; D2 ag-2: 52.1*; D2 PAM-2: -21.3; D3 arrestin ag: -4.8%; D2 ag-3: -4.6%

How did CCN1CCc2c(sc(NC(=S)NC(=O)c3ccc(Cl)cc3)c2C(N)=O)C1 do in these assays?
D2 ag-1: -9.7; D2 antagonist: -11.6; D2 PAM-1: -19.5; LDHA block: -4.5; D2 ag-2: 43.6*; D2 PAM-2: -12.2; D3 arrestin ag: -4.0%; D2 ag-3: -9.7%

Results for COC(=O)Nc1ncc(CN2CCC(c3ccccc3)CC2)s1 ?
D2 ag-1: 13.2; D2 antagonist: 98.1*; D2 PAM-1: -24.7; LDHA block: 0.7; D2 ag-2: 84.8*; D2 PAM-2: -27.7; D3 arrestin ag: 8.3%; D2 ag-3: 22.1%

What do the screens show for `CCOC(=O)c1c(C)n(C)c2ccc(OC)c(NC(=O)CN3CCSCC3)c12`?
D2 ag-1: -3.8; D2 antagonist: -12.4; D2 PAM-1: -7.7; LDHA block: 3.8; D2 ag-2: -0.2; D2 PAM-2: 0.8

Results for CCCCN(C)C(=O)C1CCN(S(=O)(=O)c2c(C)noc2/C=C/c2ccccc2F)CC1 ?
LDHA block: 7.5

Assay outcomes as filed in PubChem.
